The values below come from PubChem BioAssay (NCI).

Among the test systems are HCT-15 colon; HT29 colon; SNB-75 CNS; SNB-19 CNS; U251 CNS; PC-3 prostate; SK-MEL-5 melanoma; UACC-62 melanoma; LOX IMVI melanoma; SK-MEL-28 melanoma; SK-MEL-2 melanoma; EKVX NSCLC; SN12C renal; UO-31 renal; TK-10 renal; ACHN renal; CAKI-1 renal; A498 renal; CCRF-CEM leukemia; MOLT-4 leukemia.
Common to all, as to experiment: NCI-60 one-dose screen, 48 h (100 = growth as untreated, 0 = no growth, -100 = all killed)
What all share (settings): 10 µM

The structures appear in SMILES notation. This is part of a sample that, as a whole, favours compounds with a hit. Of some 83,000 tested, about 20% had one in any assay.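 Cells were grown in 96-well plates and exposed to the test compound at a single concentration for 48 hours; results are reported as percent growth, with values below 10 considered active.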 Values without a mark were called inactive. The source made the active and inactive calls.

On to `O=c1oc2ccc(-c3ccc(F)cc3F)cc2c(=O)n1-c1ccc(F)c(Cl)c1`, for which the growth was -23.6% (active) with HCT-15 colon; 23.1% in the assay with HT29 colon; -23.7% (active) with SNB-75 CNS; 12.5% with SNB-19 CNS; 7.08% (active) in the assay with U251 CNS; 5.69% (active) in the assay with PC-3 prostate. For the same molecule, the growth with SK-MEL-5 melanoma was -91.6% (active); in the assay on UACC-62 melanoma, -60.2% (active); in the assay with LOX IMVI melanoma it was -69.9% (active); with SK-MEL-28 melanoma, -21% (active); in the assay on SK-MEL-2 melanoma, -67.4% (active); with EKVX NSCLC it was -9.05% (active). The growth with SN12C renal is -17% (active); with UO-31 renal it was -5.43% (active); in the assay on TK-10 renal it was 11.9%; in the assay on ACHN renal, -12.7% (active); in the assay with CAKI-1 renal, -20.4% (active); with A498 renal, -20.8% (active). The growth is -5.97% (active) with CCRF-CEM leukemia and -30.7% (active) with MOLT-4 leukemia.

With `CN1CCCN(Cc2ccc(C(=O)Nc3cccc(Nc4ccc5cc(O)ccc5n4)c3)cc2C(F)(F)F)CC1`, the growth in the assay with HCT-15 colon was 14.6%; with HT29 colon it was 27.8%; with SNB-75 CNS, 32.2%; in the assay with SNB-19 CNS it was 81.1%; in the assay on U251 CNS, 33.7%; in the assay on PC-3 prostate it was 51.3%. The growth in the assay with SK-MEL-5 melanoma is 32.4%; with UACC-62 melanoma, 88.1%; in the assay on LOX IMVI melanoma, -100% (active); in the assay on SK-MEL-28 melanoma, -67.9% (active); in the assay on SK-MEL-2 melanoma, 111%; in the assay on EKVX NSCLC it was 71.1%. Further, the growth in the assay on SN12C renal is 86.8%; in the assay on UO-31 renal it was 91.7%; in the assay on TK-10 renal it was 134%; with ACHN renal, 86.4%; with CAKI-1 renal it was 74.7%; in the assay with A498 renal, 139%. The growth in the assay with CCRF-CEM leukemia is -9.62% (active); in the assay with MOLT-4 leukemia it was -6.61% (active).

As for `Oc1ccc(/C=C2\CCCc3cc4ccc(O)cc4[o+]c32)c(O)c1`, the growth in the assay on HCT-15 colon is 10.1%; in the assay with HT29 colon it was 88.5%; in the assay on SNB-75 CNS it was 91.9%; with SNB-19 CNS, 58%; in the assay with U251 CNS it was 8.94% (active); in the assay with PC-3 prostate it was 28.8%. Further, the growth with SK-MEL-5 melanoma is 69.6%; in the assay with UACC-62 melanoma it was 25%; with LOX IMVI melanoma, -31.1% (active); with SK-MEL-28 melanoma, 33.9%; in the assay on SK-MEL-2 melanoma, 37.2%; with EKVX NSCLC, 65.9%. In addition, the growth in the assay with SN12C renal is 26.5%; with UO-31 renal, 51.9%; in the assay with TK-10 renal, 92.3%; in the assay on ACHN renal it was 29.3%; in the assay on CAKI-1 renal, 40.2%; in the assay on A498 renal, 130%. Besides, the growth with CCRF-CEM leukemia is 39%; with MOLT-4 leukemia, 28.5%.

For the molecule `CC(=O)Nc1ccc(-n2cnc3cc(-c4ccc(O)cc4)ccc32)cc1C`, the growth with HCT-15 colon was 49.2%; in the assay on HT29 colon it was 61.6%; with SNB-75 CNS it was 58.4%; in the assay on SNB-19 CNS, 58.4%; in the assay with U251 CNS, 47.7%; in the assay with PC-3 prostate, 58.5%. Besides, the growth in the assay with SK-MEL-5 melanoma was 46.4%; in the assay on UACC-62 melanoma, 42.9%; with LOX IMVI melanoma, 53.3%; with SK-MEL-28 melanoma it was 51.8%; with SK-MEL-2 melanoma it was 19.9%; with EKVX NSCLC it was 61.6%. In addition, the growth in the assay with SN12C renal is 40.4%; in the assay on UO-31 renal, 35.5%; with TK-10 renal, 73.9%; with ACHN renal, 43.1%; with CAKI-1 renal, 44.2%; with A498 renal, 92.1%. Moreover, the results for the growth with CCRF-CEM leukemia and in the assay with MOLT-4 leukemia were 65.1% and 64.7%, respectively.

`O=c1[nH]c2ccc(Cl)cc2cc1CSc1ccc(Nc2nccc(-c3ccc4ccccc4c3)n2)cc1`: the growth in the assay with HCT-15 colon was 12.6%; in the assay on HT29 colon, 75.1%; with SNB-75 CNS it was 107%; in the assay with SNB-19 CNS it was 71.8%; in the assay on U251 CNS, 45.7%; in the assay with PC-3 prostate, 62.4%. Further, the growth with SK-MEL-5 melanoma was 98.4%; in the assay with UACC-62 melanoma, 106%; in the assay with LOX IMVI melanoma it was 60.4%; in the assay on SK-MEL-28 melanoma, 90.8%; in the assay on SK-MEL-2 melanoma it was 97.2%; in the assay on EKVX NSCLC, 83.6%. Moreover, the growth with SN12C renal was 62.6%; in the assay on UO-31 renal, 96.2%; in the assay on TK-10 renal, 79.8%; with ACHN renal, 100%; in the assay with CAKI-1 renal, 97.1%; in the assay on A498 renal it was 119%. In addition, the growth is 80% with CCRF-CEM leukemia and 80.5% in the assay on MOLT-4 leukemia.

As to `CN(C)c1nc(NCCNS(=O)(=O)c2ccc(C(=O)/C=C/c3ccccc3)cc2)nc(Nc2ccc(F)cc2)n1`, the growth with HCT-15 colon is -67.2% (active); with HT29 colon it was -59.8% (active); in the assay on SNB-75 CNS, 87.3%; in the assay with SNB-19 CNS it was 41.7%; in the assay with U251 CNS, -56.2% (active); in the assay on PC-3 prostate it was 16.4%. Besides, the growth is 30.2% in the assay with SK-MEL-5 melanoma; 26.5% in the assay on UACC-62 melanoma; -100% (active) in the assay on LOX IMVI melanoma; 31.4% in the assay with SK-MEL-28 melanoma; 81% with SK-MEL-2 melanoma; 29.1% in the assay on EKVX NSCLC. For the same molecule, the growth is -89% (active) with SN12C renal; 18.2% in the assay with UO-31 renal; 92.5% in the assay on TK-10 renal; 12.7% with ACHN renal; 38.1% with CAKI-1 renal; 61.1% with A498 renal. Moreover, the results for the growth in the assay on CCRF-CEM leukemia and in the assay with MOLT-4 leukemia were 14.8% and 8.21% (active), respectively.

As for `C=C[C@@]12CN3CC[C@]1(O)[C@@](C(=O)OC)(CO2)c1[nH]c2ccccc2c1C3`, the growth is 63.7% with HCT-15 colon; 92.7% in the assay on HT29 colon; 105% in the assay on SNB-75 CNS; 84.4% in the assay on SNB-19 CNS; 81.8% in the assay with U251 CNS; 41.3% in the assay with PC-3 prostate. Besides, the growth with SK-MEL-5 melanoma is 18.3%; with UACC-62 melanoma, 63.9%; in the assay with LOX IMVI melanoma, 67.2%; with SK-MEL-28 melanoma it was 89.4%; in the assay on SK-MEL-2 melanoma it was 86.1%; with EKVX NSCLC it was 53.5%. The growth in the assay with SN12C renal was 67.5%; in the assay on UO-31 renal it was 69.5%; with TK-10 renal it was 97%; in the assay on ACHN renal it was 73.6%; in the assay on CAKI-1 renal, 70.1%; with A498 renal, 81.8%. Moreover, the growth with CCRF-CEM leukemia was 55.3%; in the assay on MOLT-4 leukemia, 76.7%.

In the case of `Cn1c(O)c(N=Nc2nc(-c3cc4ccccc4oc3=O)cs2)c2cc(Br)ccc21`, the growth with HCT-15 colon is 88.5%; in the assay with HT29 colon it was 118%; in the assay on SNB-75 CNS, 54.7%; with SNB-19 CNS it was 12.5%; in the assay with U251 CNS it was 21.3%; in the assay on PC-3 prostate, 102%. For the same molecule, the growth was 96% in the assay on SK-MEL-5 melanoma; 65% in the assay with UACC-62 melanoma; 56.7% with LOX IMVI melanoma; 99.8% in the assay with SK-MEL-28 melanoma; 31.8% in the assay with SK-MEL-2 melanoma; 65.4% in the assay on EKVX NSCLC. In addition, the growth is 73.8% with SN12C renal; 77.9% with UO-31 renal; 56.8% with TK-10 renal; 35.4% in the assay on ACHN renal; 75.7% with CAKI-1 renal; 16.5% with A498 renal. The results for the growth in the assay on CCRF-CEM leukemia and with MOLT-4 leukemia were 97.7% and 104%, respectively.
